Experimental data: PubChem BioAssay AID1565 (Sanford-Burnham Center for Chemical Genomics, 2009)
The whole screen tested about 290,000 compounds, of which about 3,200 (1.1%) were called active. The full list was thinned out, with actives kept by preference. Values without a mark were called inactive. Rule as the data show it: active = inhibition above about 60%; inactive = the rest.

target: Phosphoethanolamine/phosphocholine phosphatase (Homo sapiens) (UniProt Q8TCT1); test: PubChem AID 1565; conditions: recombinant PHOSPHO1, absorbance phosphatase assay; at 13.3 µM; stronger effect = higher value
Sequence (Q8TCT1 whole entry, looked up): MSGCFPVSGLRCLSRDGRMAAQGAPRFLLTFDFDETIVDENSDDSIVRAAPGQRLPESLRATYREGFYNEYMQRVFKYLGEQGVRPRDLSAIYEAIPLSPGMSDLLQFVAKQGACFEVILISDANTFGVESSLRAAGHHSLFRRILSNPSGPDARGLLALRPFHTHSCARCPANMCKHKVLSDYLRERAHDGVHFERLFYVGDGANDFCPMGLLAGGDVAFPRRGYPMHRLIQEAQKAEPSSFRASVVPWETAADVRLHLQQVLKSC

| Compound | inhibition |
| --- | --- |
| COCc1cc(=O)oc2cc(NS(=O)(=O)c3ccc(C)cc3)ccc12 | 22.5% |
| O=C(C1CCCN(S(=O)(=O)c2ccc([N+](=O)[O-])cc2)C1)N1CCCCC1 (stereo unspecified) | 52.6% |
| O=C1CCC(C(=O)N2CCC(O)(c3ccccc3)CC2)CN1CCc1ccccc1 (stereo unspecified) | 51.4% |
| O=C(NCc1ccc(Cl)cc1)c1cc(=O)nc2sc(-c3ccccc3)nn12 | 19.7% |
| CCOC(=O)N1CCN(Cc2nc(Cc3cccc(C(F)(F)F)c3)no2)CC1 | 34.6% |
| COc1ccc(-n2nc(C(=O)NCC(=O)N3CCCCCC3)c3ccccc3c2=O)cc1Cl | 36% |
| Cc1cc(/C=N/Nc2ccc([N+](=O)[O-])cn2)c(C)n1-c1cccc(C(=O)O)c1 | 15.9% |
| CCCCSc1nnc2c(n1)OC=Nc1ccccc1-2 | 60.8% (active) |
| NC(=O)c1c(NC(=O)CSc2nnc(-c3ccco3)n2N)sc2c1CCCC2 | 103% (active) |
| CC(C)Cc1nnc(NC(=O)CN2C(=O)NC3(CCCCC3)C2=O)s1 | 24% |
| Cn1c(CNC(=O)c2ccccc2F)nnc1SCc1ccc(F)cc1 | 15.9% |
| Cc1cccnc1CCNC(=O)C1CCC(=O)N(Cc2cccc(F)c2)C1 (stereo unspecified) | 24% |
| CCCc1nc(-c2cc3cc(C)ccc3[nH]c2=O)no1 | 76.8% (active) |
| COc1ccc(-c2nnc(NC(=O)CS(=O)(=O)c3ccc(Cl)cc3)o2)c(OC)c1 | 46.9% |
| CC(C)[C@H](NC(=O)N1CCn2c1nc1ccccc12)C(=O)NC1CC1 | 46.9% |
| CCCCn1c(SCC(=O)N2CCC(C(=O)OCC)CC2)nc2cc(S(N)(=O)=O)ccc21 | 1.5% |
| CCn1c(COc2ccc(OC)cc2)nnc1SCC(=O)Nc1cc(OC)ccc1OC | -14.1% |
| COc1cc(/C=N/O)ccc1OCc1ccc([N+](=O)[O-])cc1 | 5.6% |
| Cc1cccc(N=C2NN=C(c3c[nH]c4ccccc34)CS2)c1 | -2% |
| COc1ccc(N2CCN(Cc3nnc(-c4ccccc4)o3)CC2)cc1 | -23.5% |
| C/C(=C\c1ccco1)C1Nc2cccc3cccc(c23)N1 | 94% (active) |
